# Screens as filed in PubChem.
# A selection: hits, their analogues and other compounds. The true share with any hit is near 15%.
# Gal4-VP16 FLuc = VP16 counterscreen qHTS for inhibitors of ROR gamma transcriptional activity | Drosophila S2 Gal4-VP16 UAS-luciferase, luminescence, 20 h | Potency, µM (series often up to 53.6 µM), for inactives: at the top dose activity, negative = inhibition, hits mostly inhibitors | 310,000 compounds, 3.5% hits | AID 2546, 2010;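 also: Gal4-VP16 expression switched on by copper sulfate through the metallothionein promoter; nearly all actives have a fitted effect of over 50% in size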
# ELG1 repair inh = qHTS screen for small molecules that inhibit ELG1-dependent DNA repair in human embryonic kidney (HEK293T) cells expressing luciferase-tagged ELG1. HEK293T ELG1-luciferase reporter, luminescence, 16 h; DNA damage induced by 5-fluorouridine. AID 504467, 2011. 330,000 compounds, 2.3% hits. Potency, µM (highest dose often 46.1 µM), for inactives: at the highest dose activity change, negative = inhibition, most hits filed as inhibitors; also: nearly all actives have a fitted effect of over 55% in size
#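 Luminescence from the luciferase reporter, measured 30 min after ONE-Glo reagent at room temperature, was the read-out. Beforehand, 2,000 cells per well were exposed for 16 hr at 37 °C to 5-fluorouridine together with compound or vehicle.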
# DT40 TDP1 CPT = qHTS for Inhibitors of human tyrosyl-DNA phosphodiesterase 1 (TDP1): qHTS in cells in presence of CPT. chicken DT40 Tdp1-/-;hTDP1 cells + 20 nM CPT, ATP luminescence, 48 h. Potency, µM (top dose mostly 46.2 µM), inactives show at the highest dose activity change, negative = growth inhibition, usual class: inhibitors. 420,000 compounds, 12% hits; also: nearly all actives have a fitted effect of over 55% in size
#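 Chicken DT40 Tdp1-/- cells complemented with human TDP1, 400 cells/well, exposed to compounds plus 20 nM camptothecin for at least 48 h at 37 C; viability read as ATP content by CellTiter-Glo luminescence.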
# DT40 TDP1 no CPT = qHTS for Inhibitors of human tyrosyl-DNA phosphodiesterase 1 (TDP1): qHTS in cells in absence of CPT | DT40 Tdp1-/- hTDP1 cells, no CPT, ATP luminescence, 48 h | Potency, µM (doses to about 46.2 µM), for the others: top-dose activity change, negative = growth inhibition, most hits filed as inhibitors | 420,000 compounds, 15% hits | AID 686978, 2013; also: nearly all actives have a fitted effect of over 55% in size
#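 Compound effects on proliferation are scored in DT40 Tdp1-/-;hTDP1 cells in the absence of CPT. ATP levels (CellTiter-Glo luminescence) are recorded after a ≥48 hr, 37 °C incubation.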
# RORgamma inh = qHTS for inhibitors of ROR gamma transcriptional activity. 310,000 compounds, 5.4% hits. Potency, µM (highest dose often 53.6 µM), for inactives: at the highest dose activity change, negative = inhibition, usual class: inhibitors. Drosophila S2 Gal4-RORgamma UAS-luciferase reporter, 20 h. Nuclear receptor ROR-gamma (Mus musculus), P51450; also: nearly all actives have a fitted effect of over 60% in size
#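 Stably transfected Drosophila Schneider cells are the test system, with ROR gamma fused to Gal4 and luciferase under UAS control; luminescence is read after 20 hr of 700 uM copper sulfate induction at ambient temperature.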
# 12-LOX inh = Primary qHTS assay for inhibitors of human arachidonate 12S-lipoxygenase (ALOX12): Round 2; purified 12hLO, xylenol orange hydroperoxide absorbance; Potency, µM (top dose mostly 108 µM), for the others: top-dose activity change, negative = inhibition, most hits filed as inhibitors; 580,000 compounds, 1.1% hits; AID 1671190, 2021
# Target sequence (P18054 whole entry, looked up): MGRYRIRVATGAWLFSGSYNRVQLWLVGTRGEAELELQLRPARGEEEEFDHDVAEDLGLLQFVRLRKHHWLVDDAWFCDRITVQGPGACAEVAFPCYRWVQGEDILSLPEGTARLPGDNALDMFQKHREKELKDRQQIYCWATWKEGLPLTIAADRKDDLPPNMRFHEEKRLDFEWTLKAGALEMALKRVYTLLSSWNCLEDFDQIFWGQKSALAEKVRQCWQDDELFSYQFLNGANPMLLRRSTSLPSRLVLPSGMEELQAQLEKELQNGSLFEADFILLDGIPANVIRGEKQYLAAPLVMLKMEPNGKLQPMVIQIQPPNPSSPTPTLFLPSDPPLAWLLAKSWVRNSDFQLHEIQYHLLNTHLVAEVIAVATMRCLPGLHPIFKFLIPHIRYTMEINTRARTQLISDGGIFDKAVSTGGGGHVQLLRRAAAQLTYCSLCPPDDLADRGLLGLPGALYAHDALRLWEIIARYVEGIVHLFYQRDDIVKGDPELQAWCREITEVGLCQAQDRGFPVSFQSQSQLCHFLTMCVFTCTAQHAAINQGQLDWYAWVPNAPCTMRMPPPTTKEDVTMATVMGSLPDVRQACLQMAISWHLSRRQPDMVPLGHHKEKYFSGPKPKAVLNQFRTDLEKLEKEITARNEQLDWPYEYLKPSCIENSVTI
#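 Purified human 12hLO at 150 nM in 25 mM Hepes, 0.01% Triton X-100, pH 7.0, preincubated 15 min at room temperature with compound. Reaction started with 40 uM arachidonic acid, 30 min at room temperature. Hydroperoxide measured by Fe-xylenol orange, 573/405 nm absorbance ratio.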
# An asterisk follows results filed as active; i = inactive; ? = inconclusive; / = not tested or not shown; ! = not confirmed by another sample; [ ] = dose if it differs, or a comment. Calls follow the shape of the dose curve; as a rule, active = well fitted curve in the direction sought with a large enough effect; inconclusive = small, poorly fitted or top-dose-only effect, or another doubt; inactive = no such curve, though single readings can be large; an effect the other way counts as inactive or inconclusive. % is scaled to controls: 0 for no effect and ±100 for the full control effect; potency is read from the fitted curve at half-maximal effect.
SMILES,Gal4-VP16 FLuc,ELG1 repair inh,DT40 TDP1 CPT,DT40 TDP1 no CPT,RORgamma inh,12-LOX inh
CCOC(=O)[C@]12Cc3cc(OC)ccc3[C@H]1N(CCC(=O)OC)C(=O)c1cc(OC)ccc12,/,/,?,14.6µM*,/,-17.5%
CC(=O)OC1CCC2(C)C3CCC4(C)C(=O)CCC4C3CC[C@H]2C1 (stereo partly specified),/,/,/,/,/,-8.9%
O=S(=O)(NCC(c1cccnc1)N1CCN(c2ccc(F)cc2)CC1)c1ccccc1 (stereo unspecified),/,/,11.6µM*,20.6µM*,/,8.3%
CC12CC[C@H]3[C@@H](CCC4(O)C[C@H](O)CCC34/C=N/NC(=O)c3ccccc3Cl)C1(O)CCC2C1=CC(=O)OC1 (stereo partly specified),-1.2%,-2.6%,0.9%,-0.2%,-19.6%,11.7%
CC(=NCCC(c1ccccc1)c1ccccc1)c1c(O)n(C)c(=O)n(C)c1=O,-4.1%,?,20.6µM*,13µM*,9.8%,-8.5%
CC(C)NC(=O)OC[C@H]1C[C@@H]2CCN1C[C@@H]2c1cc(C2CCCCC2)nn1C,/,/,/,/,/,-21.6%[176 µM]
CCCn1c(=O)n(C)c(=O)c2c(SCC(=O)NC34CC5CC(CC(C5)C3)C4)nc(CC(C)C)nc21,-3.6%,23.1µM*,14.6µM*,?,-15.4%,0.7%
COc1ccccc1Cc1c(-c2ccc(C)cc2)nc2cc(C)c(Br)c(C)n12,/,/,20.6µM*,16.4µM*,/,-13.1%
CN(C)C(=O)CCSC(SCCC(=O)O)c1cccc(/C=C/c2ccc3ccc(Cl)cc3n2)c1 (stereo unspecified),-3.5%,/,?,16.8µM*,?,/
Cc1ccc(Sc2ccc(C=C3C(=O)N(C)C(=O)N(C)C3=O)o2)cc1,5.6%,12.5%,18.4µM*,18.4µM*,2.5%,35.5µM*
COC(=O)C1=C(c2ccc(OCc3ccccc3)cc2)C[C@@H]2CC[C@H]1N2C(=O)NCCCc1ccccc1,/,-15.4%,14.6µM*,13µM*,/,3.4%
c1cc2c(cc1[C@H]1OC[C@H]3[C@H]1CO[C@H]3c1ccc3c(c1)OCO3)OCO2,/,/,/,/,/,-24.0%[57.4 µM]
C=C1C(O)[C@@H]2O[C@]3(CC[C@H](/C=C/C(C)[C@@H]4CC(C)=CC5(O[C@H](C[C@@](C)(O)C(=O)O)CCC5O)O4)O3)CC[C@H]2O[C@@H]1C(O)CC(C)[C@H]1OC2(CCCCO2)CCC1C (stereo partly specified),/,0.0517µM*,0.164µM*,0.146µM*,/,/
COc1cc2c(cc1OC1CCCC1)NC(=O)C21CCN(c2nc(C)cc(C)n2)CC1,/,/,/,/,/,2.6%[176 µM]
COc1ccc2[nH]c(C)c(CCNCc3cc(OC)c4c(c3)OCO4)c2c1,/,?,?,?,/,-22.6%
Cc1nc(-c2ccccc2)cc([C@H]2CN3CC[C@H]2C[C@@H]3CNS(=O)(=O)Cc2ccccc2)n1,/,/,/,/,/,69.0%
CC(C)c1nccc(CN2CCCC3(CNC(=O)O3)C2)n1 (stereo unspecified),/,/,/,/,/,30.0%
Oc1cc(O)c2c(c1)OC(c1cc(O)c(O)c(O)c1)C(O)C2 (stereo unspecified),-4.3%,/,3.26µM*,?,16.3%,/
O=C(c1ccsc1)N1[C@H]2CC[C@@H]1c1cnc(-c3ccc(F)cc3)nc1C2,/,/,/,/,/,8.7%
CN(C)c1ncc(CN2CCC3(CCNCC3)C2)cn1,/,/,/,/,/,7.4%
COC(=O)C1=C(c2cccc(C#N)c2)C[C@@H]2CC[C@H]1N2C(=O)NCc1cc(C)oc1C(F)(F)F,/,-1.9%,?,?,/,2.6%
COc1c(OP2(=S)OCC(C)(C)CO2)cnn(C2CCCCC2)c1=O,/,/,23.1µM*,20.6µM*,/,-3.5%
O=C(NCc1c(-n2cccc2)sc2c1CCCC2)Nc1cccc(C(F)(F)F)c1,/,/,4.11µM*,4.11µM*,/,-22.3%
C=C1C=C(C(F)F)n2ncc(C(=O)NCc3ccccc3F)c2N1,/,/,?,11.2µM*,/,/
COc1cccc(C2SCC(=O)Nc3c2c(C)nn3-c2ccc(C)c(Cl)c2)c1OC (stereo unspecified),/,/,20.6µM*,20.6µM*,/,-21.0%
SMILES,Gal4-VP16 FLuc,ELG1 repair inh,DT40 TDP1 CPT,DT40 TDP1 no CPT,RORgamma inh,12-LOX inh
S=P(NCCNP(=S)(N1CC1)N1CC1)(N1CC1)N1CC1,/,/,-58.9%,1.3µM*,/,-16.6%
O=C([C@H]1CN2CCC1C[C@@H]2Cn1cc(COc2ccccc2)nn1)N1CCOCC1 (stereo partly specified),/,/,/,/,/,7.9%[176 µM]
Cc1ccccc1-n1c(/C=C/c2ccc(O)cc2)nc2ccccc2c1=O,/,/,9.2µM*,5.8µM*,/,?
Cc1ncc2c(n1)C[C@@H]1CC[C@H]2N1C(=O)COc1ccccc1,/,/,/,/,/,20.3%
Cc1cc(OCC(=O)N2CCN(Cc3nc(N)c4ccccc4n3)CC2)ccc1C(C)C,/,/,/,/,/,25.5%
COc1ccc2cc1Oc1ccc(cc1)C[C@H]1c3cc(c(OC)cc3CCN1C)Oc1c(OC)c(OC)cc3c1[C@H](C2)N(C)CC3,?,5.2%,5.01µM*!,11.2µM*!,?,?
CCC(C)C1NC(=O)C(C(C)=O)=C1O (stereo unspecified),?,-1.0%,16.4µM*,?,-9.5%,-15.9%
COc1cccc(C2=CC(c3cc(Br)ccc3F)n3nnnc3N2)c1 (stereo unspecified),/,/,1.3µM*,1.3µM*,/,0.8%
COc1ccc(CCn2c(O)c(C=Nc3ccc(NC(C)=O)cc3)c(=O)[nH]c2=O)cc1OC,-10.9%,0.9%,?,-19.1%,-14.4%,i
O=[S+]1([O-])NCC2(CCN(CC3CCCCC3)C2)Oc2ncccc21 (stereo unspecified),/,/,/,/,/,5.0%[6.33 µM]
CC1OC(OC2CCC3(C=O)[C@H]4CCC5(C)C(C6=CC(=O)OC6)CCC5(O)[C@@H]4CCC3(O)C2)CC(O)C1O (stereo partly specified),/,/,/,/,/,-8.7%
CCCN1CCNc2cc(Nc3ccccc3)ncc2C1,/,/,/,/,/,79.0%[176 µM]
CCC(NC(=O)OC(C)(C)C)C(=O)Oc1cc(C)cc2oc(=O)c3c(c12)CCC3 (stereo unspecified),-0.6%,-15.6%,20.6µM*,11.6µM*,0.8%,0.0%
CCn1cc(C(=O)N(Cc2ccc(F)cc2)C2CC2)c2ccccc21,/,/,/,/,/,3.8%
CCCCCCn1c(O)c(C=NC2CCN(Cc3ccccc3)CC2)c(=O)[nH]c1=O,-2.6%,20.6µM*,20.6µM*,10.3µM*,-4.3%,0.0%
COc1cccc(C(=O)C2CCCN(Cc3cccc4c3OCO4)C2)c1 (stereo unspecified),6.4%,5.1%,?,?,-0.8%,-2.6%
CCCCOP(=O)(OCCCC)C(O)c1ccc(Br)cc1 (stereo unspecified),-8.9%,-7.6%,23.1µM*,18.4µM*,-9.0%,3.1%
C[C@]12CC[C@@H]3c4ccc(OC(=O)N(CCCl)CCCl)cc4CC[C@H]3[C@@H]1CC[C@@H]2OP(=O)(O)O,/,/,3.2%,-3.4%,/,21.7µM*
